# Laboratory results as given in PubChem BioAssay (NCATS).
# Several values for one entry are separate records, joined by “and”; a condition that tells them apart may be missing. Equal entries are not always repeated. Records with an inconclusive call do not appear. A call without a number means that no potency is given here. A number with no mark means an inactive call. Activity calls are given as the source filed them. Calls follow the shape of the dose curve; as a rule, active = well fitted curve in the direction sought with a large enough effect; inconclusive = small, poorly fitted or top-dose-only effect, or another doubt; inactive = no such curve, though single readings can be large; an effect the other way counts as inactive or inconclusive. Where a SMILES comes first, the peptide text is derived from it. [ ]: non-standard residue; d: D form. 2Abz = Nc1ccccc1C(=O)O
# Experiments:
# [1] = Primary qHTS for inhibitors of nuclear receptor binding SET domain protein 2 (NSD2) in an RCH-ACV wild type WT cells (2C) (AID 1645877); also: nearly all actives have a fitted effect of over 70% in size; also: potency is read from the fitted curve at half-maximal effect
# [2] = Primary qHTS for inhibitors of nuclear receptor binding SET domain protein 2 (NSD2) in an isogenic RCH-ACV NSD2 p.E1099K mutant (9B) (AID 1645876); also: nearly all actives have a fitted effect of over 70% in size; also: potency is read from the fitted curve at half-maximal effect
# [3] = target: Rap guanine nucleotide exchange factor 3 (Homo sapiens) (UniProt O95398); experiment: Confirmatory qHTS for antagonist of cAMP-regulated guanine nucleotide exchange factor 3 (EPAC1) (AID 1645880); conditions: EPAC1 Rap1B-BODIPY-GDP exchange, fluorescence; also: potency is read from the fitted curve at half-maximal effect; nearly all actives have a fitted effect of over 55% in size
# Sequence of Rap guanine nucleotide exchange factor 3 (Homo sapiens) (O95398 whole entry, looked up): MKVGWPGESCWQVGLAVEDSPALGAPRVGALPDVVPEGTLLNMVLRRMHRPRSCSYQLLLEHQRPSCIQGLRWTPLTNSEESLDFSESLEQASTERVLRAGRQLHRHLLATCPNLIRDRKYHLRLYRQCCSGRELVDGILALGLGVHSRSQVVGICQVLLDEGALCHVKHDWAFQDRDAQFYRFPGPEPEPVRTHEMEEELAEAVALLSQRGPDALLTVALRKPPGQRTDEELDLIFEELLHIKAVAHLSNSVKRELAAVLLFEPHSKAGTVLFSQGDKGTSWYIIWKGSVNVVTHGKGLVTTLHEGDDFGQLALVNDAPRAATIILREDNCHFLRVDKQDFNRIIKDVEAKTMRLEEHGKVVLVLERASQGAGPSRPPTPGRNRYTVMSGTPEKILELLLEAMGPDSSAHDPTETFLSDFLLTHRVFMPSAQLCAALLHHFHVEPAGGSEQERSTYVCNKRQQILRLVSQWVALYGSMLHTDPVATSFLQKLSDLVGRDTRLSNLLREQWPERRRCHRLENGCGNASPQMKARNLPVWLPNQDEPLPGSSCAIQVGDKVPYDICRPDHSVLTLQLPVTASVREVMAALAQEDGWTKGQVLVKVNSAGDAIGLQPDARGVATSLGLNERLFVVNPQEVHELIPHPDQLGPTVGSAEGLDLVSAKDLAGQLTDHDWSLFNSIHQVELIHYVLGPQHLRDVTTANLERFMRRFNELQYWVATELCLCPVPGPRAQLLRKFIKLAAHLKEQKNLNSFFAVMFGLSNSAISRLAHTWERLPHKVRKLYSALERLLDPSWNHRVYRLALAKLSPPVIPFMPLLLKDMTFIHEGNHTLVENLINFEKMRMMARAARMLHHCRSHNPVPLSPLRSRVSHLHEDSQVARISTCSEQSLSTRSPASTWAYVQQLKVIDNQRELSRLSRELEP
# In short: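 Nucleotide exchange uses 100 nM EPAC1, 250 nM RAP1B-BODIPY-GDP and 50 uM GDP, with compounds in a concentration-titration series. After 5 min at room temperature, fluorescence (480 nm ex/540 nm em) is read every 5 min for 30 min. Data are normalized to control ATA and DMSO.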
# [4] = target: Rap guanine nucleotide exchange factor 3 (Homo sapiens) (UniProt O95398); experiment: Confirmatory qHTS for agonist of cAMP-regulated guanine nucleotide exchange factor 3 (EPAC1) (AID 1645881);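 also: EPAC1 catalysed release of BODIPY-GDP from Rap1B seen as fluorescence loss; nearly all actives have a fitted effect of over 75% in size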
structure (smiles),measurement,setting,value
CC(=O)O[C@@H]1[C@H]2[C@@H](OC(=O)c3ccccc3)[C@@H](C)C[C@]2(O)[C@H](OC(C)=O)[C@@]2(C)[C@@H]3CC(C)(C)C(=O)[C@]3(OC(C)=O)C[C@@]12C,Potency,[1],inactive
C[C@]12CCC(=O)C=C1[C@@H](O)C[C@@H]1[C@@H]2[C@@H](O)C[C@@]2(C)[C@H]1CC[C@]2(O)C(=O)CO,Potency,[2],inactive
same,Potency,[1],inactive
CC1(C)C[C@H]2C3=CCC4[C@@]5(C)CC[C@H](O[C@H]6O[C@H](C(=O)O)[C@@H](O)[C@H](O)[C@H]6O[C@H]6O[C@H](CO)[C@@H](O)[C@H](O)[C@H]6O[C@@H]6O[C@H](CO)[C@@H](O)[C@H](O)[C@H]6O)[C@](C)(CO)C5CC[C@@]4(C)[C@]3(C)CC[C@@]2(C)[C@H](O[C@@H]2OC[C@H](O)[C@H](OC3O[C@H](CO)[C@@H](O)[C@H](O)[C@H]3O)[C@H]2O)[C@@H]1O (stereo not given in full),outcome,[2],inactive [at 9.23 µM]
same,outcome,[1],inactive [at 9.23 µM]
C[C@@H]1CC[C@]2(C)C3(C)CC[C@@]2(OC3=O)[C@@]12C[C@H](c1ccoc1)OC2=O,Potency,[1],inactive
CC1(CO)CC[C@]2(C(=O)O[C@@H]3O[C@H](CO)[C@@H](O)[C@H](O)[C@H]3O)CC[C@]3(C)C(=CCC4[C@@]5(C)C[C@H](O)[C@H](O[C@@H]6OC[C@@H](O)[C@H](O)[C@H]6O)[C@@](C)(CO)C5CC[C@]43C)C2C1 (stereo not given in full),"activity change, negative = viability loss",[2],1.64% [at 9.23 µM]
same,outcome,[1],inactive [at 9.23 µM]
CC(CO[C@@H]1O[C@H](COC(=O)/C=C/c2ccc(O)c(O)c2)[C@@H](O)[C@H](O)[C@H]1O)C1(O)COC(=O)C1 (stereo not given in full),Potency,[1],inactive
CC(Cc1ccc(O)c(O)c1)C(C)Cc1ccc(O)c(O)c1 (stereo not given),Potency,[3],31.4 µM (active)
same,outcome,[4],inactive
CCc1nc(C(N)=O)c(Nc2ccc(N3CCC(N4CCN(C)CC4)CC3)c(OC)c2)nc1NC1CCOCC1,Potency,[2],1.13 µM (active) and 2.63 µM (active)
same,Potency,[1],1.13 µM (active) and 2.63 µM (active)
C[C@@H]1CC[C@H]2C(C)(C)[C@H](O)[C@H](O)C[C@]2(C)[C@@]12Cc1c(O)cc3c(c1O2)CNC3=O,Potency,[2],inactive
same,Potency,[1],inactive
OC[C@H]1O[C@@H](Oc2ccc3c(c2)OC[C@H]2c4cc5c(cc4O[C@@H]32)OCO5)[C@H](O)[C@@H](O)[C@@H]1O,Potency,[1],7.96 µM (active)
COC1C2=C(COC2=O)C2(C)CCCC(C)(CO)C2C1OC(=O)c1ccccc1 (stereo not given),Potency,[1],inactive
CC1=C2C(=O)C=C(CO)[C@@H]2[C@H]2OC(=O)[C@H](C)[C@@H]2[C@@H](O)C1,Potency,[2],inactive
same,Potency,[1],inactive
c1ccc(Cc2ncc3c(n2)CCNCC3)cc1,Potency,[2],inactive
same,Potency,[1],inactive
CC1=C(CC(=O)O)c2cc(F)ccc2C1=Cc1ccc(S(C)(=O)=O)cc1,Potency,[2],inactive
same,Potency,[1],inactive
COC(=O)C[C@@H]1C(C(=O)O)=CO[C@@H](O[C@@H]2O[C@H](CO)[C@@H](O)[C@H](O)[C@H]2O)/C1=C\COC(=O)/C=C\c1ccccc1,Potency,[2],inactive
same,Potency,[1],inactive
O=C(/C=C/c1ccc(O)cc1)OCC1=CC2OC(=O)C3=CO[C@@H](O[C@@H]4O[C@H](CO)[C@@H](O)[C@H](O)[C@H]4O)[C@H]1[C@@H]32 (stereo not given in full),Potency,[2],inactive
same,Potency,[1],inactive
COc1cc(/C=C/C(=O)OC2CC(OC(C)=O)C(OC(C)=O)C3C2CCC2C(=O)OC(c4ccoc4)CC23C)ccc1O[C@@H]1O[C@H](CO)[C@@H](O)[C@H](O)[C@H]1O (stereo not given in full),Potency,[1],inactive
CCC(C)C1NC(=O)C2CCCN2C(=O)C(C(C)C)NC(=O)c2ccccc2NC(=O)C(Cc2ccc(O)cc2)NC(=O)C(C)NC(=O)C(C(C)O)NC1=O (stereo not given) (cyclo([2Abz]VPITAY); configuration not given here),Potency,[2],inactive
same,Potency,[1],inactive
